Measurements as given in PubChem BioAssay (Tox21).
Results filed as inconclusive are left out. The source made the active and inactive calls. Unless noted, calls follow the shape of the dose curve; as a rule, active = well fitted curve in the direction sought with a large enough effect in the repeat runs; inconclusive = weak or mixed curves; inactive = no such curve, though single readings can be large; an effect the other way counts as inactive or inconclusive.

Assays:
[1] = qHTS assay for small molecule agonists of the p53 signaling pathway (AID 651631; calls by dose curve; also: nearly all actives have a fitted effect of over 15% in size)
Procedure, shortened: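 Beta-lactamase reporter activity under p53 response elements was quantified in HCT-116 cells by FRET fluorescence, following 16 h incubation with test compounds at 37 °C and 2 h substrate development at room temperature.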

[2] = qHTS assay for small molecules that induce genotoxicity in human embryonic kidney cells expressing luciferase-tagged ATAD5 (AID 651632); also: nearly all actives have a fitted effect of over 15% in size
Procedure, shortened: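 Reporter cells (HEK293T) express luciferase-tagged ATAD5, a protein that accumulates after DNA damage. Treat 16 hr at 37C/5% CO2, add Amplite, wait 30 min at RT, and read luminescence.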

[3] = qHTS assay for small molecule agonists of the p53 signaling pathway - cell viability (AID 651633; calls by dose curve; also: nearly all actives have a fitted effect of over 30% in size; also: potency is read from the fitted curve at half-maximal effect)
Procedure, shortened: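 p53RE-bla cells, seeded at 4,000 per well and rested 5 h at 37 C/5% CO2, received compounds in DMSO for 16 h at 37 C. CellTiter-Glo was then added, and luminescence was read after 30 min at room temperature to gauge cytotoxicity.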

[4] = qHTS assay for small molecules that induce genotoxicity in human embryonic kidney cells expressing luciferase-tagged ATAD5 - cell viability (AID 651634; calls by dose curve; also: nearly all actives have a fitted effect of over 25% in size; also: potency is read from the fitted curve at half-maximal effect)
Procedure, shortened: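 Seeding of 2,000 HEK293T ATAD5-luciferase cells per well preceded pin-tool compound transfer. Plates sat 15.5 hr at 37C under 5% CO2, then fluorescence was read after 30 min with CellTiter-Fluor.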

[5] = qHTS assay for small molecule disruptors of the mitochondrial membrane potential - cell viability (AID 720634; calls by dose curve; also: nearly all actives have a fitted effect of over 20% in size; also: potency is read from the fitted curve at half-maximal effect)
Procedure, shortened: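 Measuring cytotoxicity alongside mitochondrial potential, the screen quantified ATP by luminescence in HepG2 cells after 1 hr compound incubation and a 30 min room-temperature CellTiter-Glo step.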

[6] = qHTS assay to test for compound auto fluorescence at 590 nm (red) in HepG2 cells (AID 720674); also: potency is read from the fitted curve at half-maximal effect
Procedure, shortened: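 Intrinsic compound fluorescence in the red window (Ex/Em 540/590 nm) is measured in attached HepG2 cells exposed for 1 hr, DMSO vehicle as baseline, benchmarked to Rose Bengal sodium.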

[7] = qHTS assay to test for compound auto fluorescence at 535 nm (green) in HepG2 cells (AID 720675)
[8] = qHTS assay to test for compound auto fluorescence at 590 nm (red) in HEK293 cells (AID 720679); also: potency is read from the fitted curve at half-maximal effect
Procedure, shortened: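 Intensity at 540nm excitation and 590nm emission is reported as Rose Bengal sodium-equivalent autofluorescence. Measurements followed overnight exposure (37C, 5% CO2) of HEK293 cells, 2,000 per well, to 23 nL compound.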

[9] = qHTS assay to test for compound auto fluorescence at 535 nm (green) in HEK293 cells (AID 720680)
[10] = qHTS assay to test for compound auto fluorescence at 460 nm (blue) in HEK293 cell free culture (AID 720681)
Procedure, shortened: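 Test compounds were pinned into cell-free culture medium (DMEM with 10% FBS) and fluorescence was read directly at Ex/Em 405/460 nm. Signals were expressed as fluorescence equivalents of triamterene, with DMSO vehicle as control.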

[11] = qHTS assay to test for compound auto fluorescence at 535 nm (green) in HEK293 cell free culture (AID 720682)
Procedure, shortened: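 Each library compound, or DMSO control, is added by pintool to medium alone, comprising DMEM and 10% FBS. Emission at 535 nm following 485 nm excitation is quantified against fluorescein.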

[12] = qHTS assay to test for compound auto fluorescence at 590 nm (red) in HEK293 cell free culture (AID 720683); also: potency is read from the fitted curve at half-maximal effect
Procedure, shortened: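 Tox21 10K library compounds were pinned into cell-free DMEM with 10% FBS and fluorescence was read at excitation 540 nm. Activity is expressed as Rose Bengal sodium equivalency.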

[13] = qHTS assay to test for compound auto fluorescence at 590 nm (red) in HepG2 cell free culture (AID 720684); also: potency is read from the fitted curve at half-maximal effect
Procedure, shortened: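 Red fluorescence (540 nm excitation, 590 nm emission) was measured after compound transfer into cell-free MEM supplemented with 10% FBS. Values are equivalencies against Rose Bengal sodium.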

[14] = qHTS assay to test for compound auto fluorescence at 535 nm (green) in HepG2 cell free culture (AID 720686)
[15] = qHTS assay to test for compound auto fluorescence at 460 nm (blue) in HepG2 cells (AID 720687)
Procedure, shortened: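 Cells (2,000/well in MEM with 10% FBS) attached overnight at 37 C, then were exposed to compound or DMSO for 1 hr at 37 C, 5% CO2. Fluorescence read at Ex/Em 405/460 nm, expressed as triamterene-equivalent signal.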

[16] = qHTS assay to test for compound auto fluorescence at 460 nm (blue) in HEK293 cells (AID 720678)
Procedure, shortened: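 HEK293, 2,000 cells/well, 10% dialyzed FBS; attach 4-5 hr 37C; pin compound or DMSO; o/n 37C/5% CO2; fluorescence 405/460 nm; triamterene-equivalent units.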

[17] = qHTS assay to test for compound auto fluorescence at 460 nm (blue) in HepG2 cell free culture (AID 720685)
Procedure, shortened: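 Compound (23 nL) or DMSO pinned into cell-free MEM with 10% FBS; blue fluorescence read at 405/460 nm excitation/emission, expressed as auto-fluorescence equivalency to triamterene.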

[18] = molecular target: Glucocorticoid receptor (Homo sapiens) (UniProt P04150); assay: qHTS assay to identify small molecule agonists of the glucocorticoid receptor (GR) signaling pathway (AID 720691; active = well fitted activation curve with a large enough effect in the signal ratio in the repeat runs, not every such curve was filed as active; the % refers to the signal ratio)
Glucocorticoid receptor (Homo sapiens), sequence (P04150 whole entry, looked up): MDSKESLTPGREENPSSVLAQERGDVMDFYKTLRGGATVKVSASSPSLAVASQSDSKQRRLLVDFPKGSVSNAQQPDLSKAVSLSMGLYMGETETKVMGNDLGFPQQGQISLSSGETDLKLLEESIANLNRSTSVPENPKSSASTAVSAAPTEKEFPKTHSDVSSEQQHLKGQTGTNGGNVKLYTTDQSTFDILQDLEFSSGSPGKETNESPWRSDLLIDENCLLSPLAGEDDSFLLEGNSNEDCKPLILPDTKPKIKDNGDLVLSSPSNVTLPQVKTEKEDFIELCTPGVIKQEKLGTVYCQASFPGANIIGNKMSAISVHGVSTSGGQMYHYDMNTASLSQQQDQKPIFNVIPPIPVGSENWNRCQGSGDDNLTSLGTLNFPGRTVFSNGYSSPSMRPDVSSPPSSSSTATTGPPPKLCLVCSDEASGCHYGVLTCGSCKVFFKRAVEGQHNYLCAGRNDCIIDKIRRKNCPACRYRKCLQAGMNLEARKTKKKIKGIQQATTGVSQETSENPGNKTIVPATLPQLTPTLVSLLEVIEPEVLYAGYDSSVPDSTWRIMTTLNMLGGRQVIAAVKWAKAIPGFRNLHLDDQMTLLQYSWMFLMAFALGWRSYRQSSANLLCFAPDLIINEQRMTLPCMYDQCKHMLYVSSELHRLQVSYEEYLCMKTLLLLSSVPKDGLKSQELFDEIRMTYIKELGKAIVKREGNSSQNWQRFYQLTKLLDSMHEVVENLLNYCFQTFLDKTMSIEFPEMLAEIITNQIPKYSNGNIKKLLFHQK
Procedure, shortened: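 Reporter read-out: fluorescence intensity following 2 h room-temperature LiveBLAzer B/G FRET substrate loading. Prior step: GR-bla HeLa cells held 4 h, then treated 18 h at 37 C.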

[19] = molecular target: Glucocorticoid receptor (Homo sapiens) (UniProt P04150); assay: qHTS assay to identify small molecule antagonists of the glucocorticoid receptor (GR) signaling pathway (AID 720692; active = well fitted inhibition curve with a large enough effect in the signal ratio in the repeat runs, not every such curve was filed as active; the % refers to the signal ratio)
Procedure, shortened: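 Dexamethasone (5 nM final) stimulated a stably integrated GRE-beta-lactamase reporter in HeLa cells during 18 h co-incubation with compounds; signal was quantified as fluorescence intensity of B/G FRET substrate after 2 h.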

Measured: Potency
Tags tell the direction and shape of the fitted curve or compound fluorescence and quenching.

COc1ccc(NC(=O)CC(C)=O)cc1
not listed: [16] | [17] | [18] | [19]
inactive: all other assays above

Cc1ccc(-c2ccccc2)cc1
not listed: [8] | [15]
inactive: all other assays above

O=S(=O)(O)c1ccc(N=Nc2c(O)ccc3ccccc23)cc1
active: [4] 27.3 µM
not listed: [7] | [15] | [19]
inactive: all other assays above

CC(C)CCCCCOC(=O)CCS
not listed: [7] | [9]
inactive: all other assays above

Cc1ccc(N/N=c2\c(=O)cc/c(=N\Nc3ccc(S(=O)(=O)O)cc3)c2=O)c(C)c1
active: [4] 61.1 µM
not listed: [6] | [16] | [18] | [19]
inactive: all other assays above

CC1=CCC(=C(C)C)CC1
not listed: [5] | [18] | [19]
inactive: all other assays above

CC(=O)CC(=O)Nc1ccc(S(=O)(=O)O)cc1
not listed: [5] | [7] | [9] | [15] | [17] | [19]
inactive: all other assays above

CCO[Si](OCC)(OCC)OCC
not listed: [15]
inactive: all other assays above

COc1cc(S(=O)(=O)O)c(C)cc1N=Nc1c(O)ccc2cc(S(=O)(=O)O)ccc12
active: [4] 27.3 µM
not listed: [16]
inactive: all other assays above

CCCCCC(C)OC(=O)COc1ccc(Cl)c2cccnc12 (stereo not drawn)
not listed: [7] | [9] | [19]
inactive: all other assays above

CC1(C)CCC[C@]2(C)[C@H]3CC(=O)O[C@]3(C)CC[C@@H]12
not listed: [7]
inactive: all other assays above

C[C@H]1NCc2cc(-c3ccc4c(=O)c(C(=O)O)cn(C5CC5)c4c3OC(F)F)ccc21
not listed: [16]
inactive: all other assays above

CCN(CCN)c1cccc(C)c1
not listed: [6] | [7] | [18] | [19]
inactive: all other assays above

CCN(CC)c1ccc2c(-c3ccc(S(=O)(=O)O)cc3S(=O)(=O)[O-])c3ccc(=[N+](CC)CC)cc-3oc2c1
active: [3] 9.99 µM | [4] 25.1 µM | [5] 70.7 µM | [6] 0.398 µM | [8] 0.501 µM [fluorescent] | [12] 0.794 µM [fluorescent] | [13] 0.355 µM [fluorescent]
not listed: [17]
inactive: all other assays above

COC(=O)c1ccccc1C
not listed: [17]
inactive: all other assays above
